Data reported in PubChem BioAssay (NCI).
Compounds without any hit were thinned out: in the full panel of roughly 83,000, 20% have a hit.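 Single-concentration screen, 48 h exposure, 96-well plates. Endpoint: percent growth. Below 10 = active.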 A number with no mark means an inactive call. Activity calls are given as the source filed them.

Tests used:
Test in all cases: NCI-60 one-dose screen, 48 h (100 = growth as untreated, 0 = no growth, -100 = all killed)
Details in all cases: 10 µM unless noted
[1] = tested on: HCT-15 colon
[2] = tested on: HT29 colon
[3] = tested on: SNB-75 CNS
[4] = tested on: SNB-19 CNS
[5] = tested on: U251 CNS
[6] = tested on: PC-3 prostate
[7] = tested on: SK-MEL-5 melanoma
[8] = tested on: UACC-62 melanoma
[9] = tested on: LOX IMVI melanoma
[10] = tested on: SK-MEL-28 melanoma

Row | Structure (SMILES) | growth [1] | growth [2] | growth [3] | growth [4] | growth [5] | growth [6] | growth [7] | growth [8] | growth [9] | growth [10]
1 | CC(C)N1CN2C(=S)NC3C2N(C1)C(=S)N3C (stereo not given) | 105% | 92.4% | 85.5% | 100% | 101% | 98% | 97.9% | 96.6% | 98.9% | 114%
2 | COc1cc(C(=O)n2nc(N3CCN(C)CC3)c3cc(N)ccc32)cc(OC)c1OC | 37% | 86.8% | 39.9% | 35.2% | 31.2% | 50.1% | 27.3% | 26.2% | 35.5% | 65.8%
3 | O=C1C(Cl)=C(Oc2ccccc2)C(=O)c2ccccc21 | 70.5% | 94.1% | 73.1% | 58.4% | 42.1% | 47.8% | 74.8% | 53% | 85% | 120%
4 | COc1ccc(-c2cn(-c3cc(OC)c(OC)c(OC)c3)c(=O)n2C(C)=O)cc1 | 90.9% | 85.4% | 88.3% | 92.9% | 97.6% | 105% | 94% | 84.2% | 95.5% | 103%
5 | CC(C)(C)n1cc(-c2ccnc(NCCNS(=O)(=O)c3cccc(F)c3)c2)c(-c2ccccc2)n1 | 62.5% | 41.4% | 85.2% | 89.3% | 67.5% | 80.3% | 72.3% | 81.7% | 85.1% | 102%
6 | COc1ccc2[nH]cc(-c3nc(-c4cn(C)c5c(Cl)nccc45)cs3)c2c1 | 0.0691% (active) | 9.12% (active) | 61.6% | 79.2% | 16.3% | 23.4% | 34.5% | 43.8% | 21% | 46%
7 | S=C(Nc1ccc(-c2nc(N3CCOCC3)c3cccn3n2)cc1)Nc1cccnc1 | 18.4% | 22.8% | 36.5% | 32.2% | 31.7% | 16.4% | 58.2% | 25.4% | 30.8% | 45.9%
8 | O=C1c2cccc(NCCN=Cc3cc(O)ccc3O)c2C(=O)c2c(NCCN=Cc3cc(O)ccc3O)cccc21 | 23.2% | -22.1% (active) | -22% (active) | -22.4% (active) | -43.8% (active) | -38.4% (active) | 4.84% (active) | 5.11% (active) | -44.9% (active) | -30.9% (active)
9 | O=S(=O)(Nc1ccccc1)c1ccc(C2CC3(Cl)C(Cl)=C(Cl)C2(Cl)C3(Cl)Cl)cc1 (stereo not given) | 50.6% | 35.2% | 69.6% | 77.6% | 39.8% | 13.5% | 60.7% | 43.6% | 39% | 68.3%
10 | O=C(Nc1cccc([N+](=O)[O-])c1)c1cc2ccccc2cc1O | 12.8% | 13.4% | 6.46% (active) | 25.8% | 6.12% (active) | 0.633% (active) | -53.6% (active) | 18.8% | 10% | 28.1%
11 | COc1ccc(-c2ccc3cnc4sc(-c5ccc(OC)cc5)nc4c3n2)cc1 | 97.6% | 100% | 85.8% | 98.4% | 94.4% | 70.3% | 85.2% | 98.8% | 87% | 107%
12 | CN1CCN(C(=O)OCc2ccc3c(Cl)cc(Cl)c(O)c3n2)CC1 | 22.8% | 103% | 70.7% | 53.3% | 36.6% | 44.1% | 49.6% | 60% | 49.3% | 67.1%
13 | O=C(c1cc2ccccc2o1)c1nn(-c2ccccc2)/c(=N/N=Cc2cn(-c3ccccc3)nc2-c2cc3ccccc3oc2=O)s1 | 87.8% | 107% | 97.2% | 101% | 83.1% | 93% | 102% | 97.2% | 95.6% | 114%
